PubChem BioAssay (NCATS)
Inconclusive results are not listed. Calls of active or inactive are those of the source. The call rests on the fitted dose curve; in most records, active means well fitted curve in the direction sought with a large enough effect; inconclusive means small, poorly fitted or top-dose-only effect, or another doubt; inactive means no such curve, though single readings can be large; an effect the other way counts as inactive or inconclusive.

Columns and labels:
[1] = Cell Viability - LYMP2-011 (AID 969); further: nearly all actives have a fitted effect of over 60% in size
In short: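 Cells seeded at 2500 per well rest 5 hr before compound addition, then incubate 24 hr at 37 C. CellTiter-Glo reagent is added for 30 min at room temperature before luminescence detection.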

[2] = Cell Viability - LYMP2-015 (AID 971); further: nearly all actives have a fitted effect of over 55% in size
In short: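 AC50 values reflect Hill-model fits of ATP-based luminescence (CellTiter-Glo) from a human lymphoblastoid line, 2500 cells/well, treated 24 hr at 37 C.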

[3] = Cell Viability - LYMP2-017 (AID 972); further: series mostly up to about 92 µM; nearly all actives have a fitted effect of over 55% in size
In short: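 In this qHTS format, lymphoblastoid cells in complete medium receive test compound for a day at 37 C before ATP content is quantified by luciferase luminescence. Reported AC50 figures come from standard Hill-equation curve fitting.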

[4] = Cell Viability - LYMP2-019 (AID 973); further: nearly all actives have a fitted effect of over 55% in size
In short: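 AC50 values come from Hill-equation modelling of qHTS concentration-response curves, where viability is measured as luciferase-based ATP luminescence in the lymphoblastoid line after 24 hr compound exposure in complete culture medium.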

[5] = Cell Viability - LYMP2-021 (AID 974);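 further: compound exposure lasts 24 hours at 37 °C; nearly all actives have a fitted effect of over 55% in size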
In short: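 In qHTS format, compounds are tested against 2500 lymphoblastoid cells per well for 24 h; viable cell number is inferred from ATP-driven luciferase light, and Hill-equation fitting yields AC50 values.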

[6] = Cell Viability - LYMP2-025 (AID 976); further: series mostly up to about 92 µM
In short: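 Luminescent ATP readout after 24 hr treatment of a human lymphoblastoid line (LYMP2-025, 2500 cells/well, 37 C). Reagent developed 30 min at room temperature; AC50 fitted with the Hill equation.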

[7] = Cell Viability - LYMP2-002 (AID 977);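 further: series mostly up to about 92 µM; compound exposure lasted 24 h at 37 °C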
In short: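 In this qHTS viability screen, 2500 human lymphoblastoid cells per well receive compound for 24 hr at 37 C, and luciferase-based ATP luminescence gives the viability signal. Tetraoctylammonium bromide serves as positive control.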

[8] = Cell Viability - LYMP2-006 (AID 978); further: series mostly up to about 92 µM; nearly all actives have a fitted effect of over 60% in size
In short: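 Human lymphoblastoid cells (LYMP2-006), 2500/well in complete medium, were treated with compound for 24 hr at 37 C. Cellular ATP was read by CellTiter-Glo luminescence after 30 min, and AC50 values came from Hill-equation fits of concentration-response data.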

[9] = Cell Viability - LYMP2-007 (AID 979);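 further: cells exposed to compound for 24 h before reading; nearly all actives have a fitted effect of over 60% in size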
In short: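 Measured via luciferase-based ATP quantitation: lymphoblastoid cells, 24 hr compound exposure at 37 C, AC50 from Hill fits.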

[10] = Cell Viability - LYMP2-008 (AID 980); further: nearly all actives have a fitted effect of over 60% in size
In short: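 Measured: ATP-dependent luminescence, proportional to viable cell number, in human lymphoblastoid cells treated 24 hr with compound in complete culture medium. Values are AC50s from Hill-equation modelling of qHTS titrations.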

[11] = Cell Viability - LYMP2-010 (AID 981); further: nearly all actives have a fitted effect of over 55% in size
In short: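 This 24 hr viability screen uses LYMP2-010 lymphoblastoid cells, quantifies ATP via luciferase luminescence, and derives AC50 from Hill fits of qHTS concentration-response data.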

[12] = Cell Viability - LYMP2-014 (AID 983); further: series mostly up to about 92 µM; nearly all actives have a fitted effect of over 50% in size
In short: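 Quantitative HTS in lymphoblastoid cells: 24 hr compound exposure, then CellTiter-Glo ATP luminescence. Positive control was tetraoctylammonium bromide, 6.4pM to 92 uM.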

[13] = Cell Viability - LYMP2-016 (AID 984); further: nearly all actives have a fitted effect of over 55% in size
In short: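 Human lymphoblastoid LYMP2-016 cells, 2500 per well, treated with compounds for 24 h at 37 C. Viability read as intracellular ATP by CellTiter-Glo luminescence after 30 min at room temperature; AC50 from Hill fits of concentration-response.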

[14] = Cell Viability - LYMP2-018 (AID 985); further: nearly all actives have a fitted effect of over 50% in size
In short: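 In this qHTS viability assay, cells are treated for 24 hr and cellular ATP is quantified by luciferase-based luminescence, with tetraoctylammonium bromide as positive control.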

[15] = Cell Viability - LYMP2-020 (AID 986)
In short: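 Cells at 2500 per well receive a 24 hr compound exposure at 37 C. Viability is measured as ATP-dependent luciferase luminescence, with AC50 modeled from qHTS concentration-response curves.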

[16] = Cell Viability - LYMP2-022 (AID 987); further: nearly all actives have a fitted effect of over 55% in size
In short: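 In this qHTS cytotoxicity screen, compound titrations were incubated 24 hr at 37 C with human lymphoblastoid cells in complete medium. Luciferase-based ATP luminescence provided the viability signal.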

[17] = Cell Viability - LYMP2-024 (AID 988); further: nearly all actives have a fitted effect of over 60% in size
In short: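 Cells at 2500 per well received compound for 24 hr after a 5 hr settling period. Viability was scored by CellTiter-Glo luminescence, with AC50 from Hill fits.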

[18] = Cell Viability - LYMP1-002 - Assay at 24 hr (AID 993)
In short: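 Viability was judged from intracellular ATP using a luciferase read-out, following a 24-hour compound incubation at 37 C of lymphoblastoid cells seeded at 2500 per well. Concentration-response data were fitted to the Hill equation for AC50.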

[19] = target: Alpha-galactosidase A (Homo sapiens) (UniProt P06280); experiment: Counterscreen for Glucocerebrosidase Inhibitors: qHTS Assay for Human alpha-Galactosidase at pH 4.5 (AID 992)
Sequence of Alpha-galactosidase A (Homo sapiens) (P06280 whole entry, looked up): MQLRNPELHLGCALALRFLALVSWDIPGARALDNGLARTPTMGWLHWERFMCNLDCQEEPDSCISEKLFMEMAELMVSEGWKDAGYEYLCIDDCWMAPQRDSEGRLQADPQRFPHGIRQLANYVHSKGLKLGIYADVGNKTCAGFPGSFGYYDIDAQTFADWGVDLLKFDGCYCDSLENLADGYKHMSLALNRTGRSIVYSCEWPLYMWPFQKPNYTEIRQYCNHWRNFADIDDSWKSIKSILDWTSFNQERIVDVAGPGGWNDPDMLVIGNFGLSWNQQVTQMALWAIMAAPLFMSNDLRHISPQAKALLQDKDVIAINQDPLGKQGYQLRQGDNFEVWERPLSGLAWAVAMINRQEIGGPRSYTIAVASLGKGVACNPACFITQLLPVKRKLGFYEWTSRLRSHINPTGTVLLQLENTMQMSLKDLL
In short: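 Steps: enzyme (2 nM final), then compound across 0.7 nM to 77 uM, then 80 uM fluorogenic galactopyranoside substrate; incubate 20 min at room temperature; quench at pH 10; measure fluorescence at 365/440 nm.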

[20] = target: alpha-glucosidase (Oryza sativa, rice) (UniProt Q653V4); experiment: Counterscreen for Glucocerebrosidase Inhibitors: qHTS Assay for Rice alpha-Glucosidase at pH 5.0 (AID 997)
In short: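 Endpoint fluorogenic assay at pH 5.0: compounds (0.7 nM to 77 uM) titrated against 4 nM rice enzyme and 400 uM 4-MU-alpha-glucoside for 20 min at room temperature; NaOH/glycine stop, read ex 365/em 440 nm, Hill-fitted AC50.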

Measured: Potency

COc1ccc(C(c2ccc(OC)cc2)C(Cl)(Cl)Cl)cc1
not listed: [19] | [20]
inactive: all other assays above

CCOP(=O)(NC(C)C)Oc1ccc(SC)c(C)c1 (stereo not drawn)
not listed: [19] | [20]
inactive: all other assays above

O=[N+]([O-])c1cc([N+](=O)[O-])c2ccccc2c1
not listed: [19] | [20]
inactive: all other assays above

CNCCc1c[nH]c2ccc(O)cc12
inactive: [19] | [20]

O=C(O)CC[N+](=O)[O-]
inactive: [19] | [20]

O=[N+]([O-])c1c2ccccc2cc2ccccc12
not listed: [19] | [20]
inactive: all other assays above

Cc1cc(O)ccc1Cl
not listed: [19] | [20]
inactive: all other assays above

CN(C)[C@@H]1C(=O)C(C(N)=O)=C(O)[C@@]2(O)C(=O)C3=C(O)c4c(O)cccc4[C@@](C)(O)[C@H]3[C@H](O)[C@@H]12
not listed: [19] | [20]
inactive: all other assays above

Nc1ccc(Cl)cc1N
not listed: [2] | [16] | [19] | [20]
inactive: all other assays above

CCCCCCCCc1ccc(O)cc1
not listed: [19] | [20]
inactive: all other assays above

O=C(O)COc1ccccc1
not listed: [19] | [20]
inactive: all other assays above

COC(C)(C)CCCC(C)C/C=C/C(C)=C/C(=O)OC(C)C (stereo not drawn)
not listed: [19] | [20]
inactive: all other assays above

C=CC(=O)NCNC(=O)C=C
not listed: [19] | [20]
inactive: all other assays above

C#CCOC(=O)C1=CCCN(C)C1
inactive: [19] | [20]

Clc1cnc(Oc2ccc(Oc3ncc(Cl)cc3Cl)cc2)c(Cl)c1
inactive: [19] | [20]

CCCN1CCO[C@@H]2c3cc(O)ccc3OC[C@H]21
inactive: [19] | [20]

S=C(NC1CCCCC1)N1CCC(c2cnc[nH]2)CC1
inactive: [19] | [20]

O=C(O)Cc1cnc[nH]1
inactive: [19] | [20]

Cc1c(C(=O)c2cccc3ccccc23)c2cccc3c2n1[C@H](CN1CCOCC1)CO3
inactive: [19] | [20]

CC(=O)NCCc1c[nH]c2ccccc12
inactive: [19] | [20]

COc1ccc2c(c[n+](C)c3c4cc5c(cc4ccc23)OCO5)c1OC
inactive: [19] | [20]

CNCCc1ccc(O)c(O)c1
inactive: [19] | [20]

Cc1nc(-c2ccc(-c3ccc(C(=O)N4CCc5cc6c(cc54)C4(CCN(C)CC4)CO6)cc3)c(C)c2)no1
inactive: [19] | [20]

CC[C@@]1(O)C(=O)OCc2c1cc1n(c2=O)Cc2cc3ccccc3nc2-1
inactive: [19] | [20]

c1ccc2sc(C3(N4CCCCC4)CCCCC3)cc2c1
inactive: [19] | [20]

NCCc1c[nH]c2ccccc12
inactive: [19] | [20]

NCCc1c[nH]c2ccc(O)cc12
inactive: [19] | [20]

NC(=NCCC[C@H](N)C(=O)O)N[N+](=O)[O-]
inactive: [19] | [20]

Cn1cnc(CCN)c1
inactive: [19] | [20]

CCCN(CCC)[C@@H]1CCc2ccc(O)cc2C1
inactive: [19] | [20]

O=C1CCCN1CC#CCN1CCCC1
inactive: [19] | [20]

CN[C@@H]1C[C@@H](c2ccc(Cl)c(Cl)c2)c2ccccc21
inactive: [19] | [20]

CCCN1CCC[C@H](c2cccc(O)c2)C1
inactive: [19] | [20]

C[C@]12N[C@H](Cc3ccccc31)c1ccccc12
inactive: [19] | [20]

c1ccc(CCCN2CCN(CCOC(c3ccccc3)c3ccccc3)CC2)cc1
inactive: [19] | [20]

CC(C)Oc1cccnc1N(C)C1CCN(Cc2ccccc2)CC1
inactive: [19] | [20]

NCc1cc(=O)[nH]o1
inactive: [19] | [20]

CCCCc1ccc(C(=O)O)nc1
inactive: [19] | [20]

Cc1nccc2c1[nH]c1ccccc12
inactive: [19] | [20]

NC(N)=NOCCC(N)C(=O)O (stereo not drawn)
inactive: [19] | [20]

CC1=NN=C(c2ccc(N)cc2)c2cc3c(cc2C1)OCO3
inactive: [19] | [20]

C[C@@H]1O[C@H](C[N+](C)(C)C)C[C@H]1O
inactive: [19] | [20]
